This passage reports inhibition results from PubChem BioAssay.

Broadly, the inhibition is the relative decrease from the control value, in per cent.

Unmarked numbers belong to inactive results. Active and inactive are the calls of the source.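 How the source made its calls, unless noted: active means inhibition of the reporter signal at or above 50%; inactive means inhibition below 50%.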

A short description of one assay: blockers of RIG-like receptor reporter activation – cell-based, Sendai virus stimulus, luciferase, 10K MLSCN set, TLR/RLR signaling modifier project, primary screen (AID 602276;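 active means inhibition at or above 50% at 10 µM; inactive means inhibition below 50%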;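 further: firefly luciferase from ISG56 promoter only with Renilla not read in this screen; 0% = Sendai virus plus DMSO and 100% = medium plus DMSO without virus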). To be noted: HEK293 RL24 IRF3 luciferase reporter, at 10 µM, hits give high values. Background: A reporter such as luciferase makes a cellular process visible.
Consider `CCOC(=O)c1cnc(-n2nc(C)cc2C)nc1Nc1ccc(N(C)C)cc1`, for which the inhibition is 4.06%.

`Cc1ccc(S(=O)(=O)N2CCOCC2)cc1C(=O)Nc1ccccn1`: the inhibition is 7.52%.

Turning to `COC(=O)c1ccc(CNC(=O)COc2ccccc2Br)o1`, the inhibition is 5.53%.

For the compound `Cc1cc2oc(=O)cc(CN3CCCCC3)c2cc1C(C)C`, the inhibition was 10.7%.

On to `Cc1ccc(N2CC(C(=O)Nc3nnc(C)s3)CC2=O)cc1` (centres undefined), for which the inhibition is 18.6%.

Consider `Cc1ccc(-c2[nH]nc3c2C(c2ccc(OC(=O)N4CCOCC4)cc2)C(C#N)=C(N)O3)cc1` (centres undefined), for which the inhibition was 4.48%.

For the compound `COc1cccc(NC(=O)COc2ccccc2C(N)=O)c1`, the inhibition is -78.1%.

Consider `CCSc1nc(O)c(CC)c(=O)n1C(C)CC` (centres undefined), for which the inhibition is -0.896%.

Regarding `O=C(NCC(=O)N(CCc1ccccc1)C(C(=O)NC1CCCC1)c1cccnc1)c1ccco1` (centres undefined), the inhibition was 7.14%.

As to `CCCn1cnc2c(c1=O)c1nc3ccccc3nc1n2Cc1ccccc1OC`, the inhibition is -9.22%.

Turning to `CCn1nnc(NC(=O)c2cc3ccccc3o2)n1`, the inhibition was -50.7%.

Turning to `c1ccc(-c2cn3cccnc3n2)cc1`, the inhibition is -12.5%.

Regarding `COc1ccccc1-n1cnc(N)c1C(C)=O`, the inhibition is 6.44%.

On to `CCOC(=O)C1CCCN(C(=O)c2ccc3c(=O)n(CCOC)c(=S)[nH]c3c2)C1` (centres undefined), for which the inhibition was 6.16%.

Consider `COc1ccc(C2C(C#N)=C(C)NC3=C2C(=O)CC(C)(C)C3)c(OC)c1` (centres undefined), for which the inhibition is 15.1%.

`O=C(CN1C(=O)NC(Cc2ccccc2)C1=O)Nc1ccccc1` (centres undefined): the inhibition was -15.9%.

With `COC(=O)c1ccccc1NC(=O)Cn1c(-c2nonc2N)nc2ccccc21`, the inhibition was 47.8%.

For `CCCc1cc(=O)n2[nH]c(-c3ccc(Br)cc3)cc2n1`, the inhibition is -22.4%.

Turning to `COc1ccc(OC)c(N2Cc3cc(C)c(C)cc3C2)c1`, the inhibition was -3.86%.

For `CC1CCCC(NC(=O)CSc2ncccc2C(=O)O)C1C` (centres undefined), the inhibition was 13.9%.

Take `O=c1cc(-c2ccccc2)[nH]c2nc3ccccc3n12`: the inhibition is 40.6%.

In the case of `CCN1CCN(S(=O)(=O)c2ccc(S(=O)(=O)N(CC)Cc3ccccc3)cc2)CC1`, the inhibition was 16.4%.

For `CCOC(=O)C1CCCN(C(=O)c2cc3c(C)nc4ccccc4c3o2)C1` (centres undefined), the inhibition was 14.5%.

Turning to `CCCC(=O)Nc1ccc(NC(=O)c2cccs2)cn1`, the inhibition was -12.8%.

Another assay can be described thus: TLR3 IRF3 reporter activation blockers – cell-based, poly I:C stimulus, luciferase, 10K MLSCN set, primary screen (AID 602277). To be noted: HEK293-TLR3 RL24 IRF3 luciferase reporter, at 10 µM, hits give high values.
As to `COCCNc1nc(C(C)(C)C)nc2c1nnn2Cc1ccccc1Cl`, the inhibition was 56% (active).

Consider `CNC(=O)CSc1nnc(-c2cc(C)cc(C)c2)o1`, for which the inhibition was -12.1%.

As to `CC(C(=O)c1ccccc1)n1cnc2ccccc2c1=O` (centres undefined), the inhibition was 10.7%.

`COC(=O)COc1ccc(C(=O)OC)cc1`: the inhibition was 10.8%.

For `CC(C)(C)OC(=O)N1CCN(c2ccc(NC(=O)c3cc4ccccc4oc3=O)cc2)CC1`, the inhibition was -11.3%.

Turning to `CCOC(=O)C1=C(Cn2cnc3ccccc32)NC(=O)NC1c1cc(C)ccc1C` (centres undefined), the inhibition is 19%.

Take `COc1cc(OC)cc(C(=O)NCCN2CCOCC2)c1`: the inhibition is 9.91%.

Consider `CC1=C(C(=O)OCCOC(C)C)C(c2cc3c(cc2Br)OCO3)C2=C(CCCC2=O)N1` (centres undefined), for which the inhibition was 26.6%.

With `Cn1c(=O)c2ccccc2n(Cc2ccccc2F)c1=O`, the inhibition was 65.6% (active).

As for `COc1ccc(-c2noc(CCC(=O)Nc3nc4ccccc4s3)n2)cc1`, the inhibition was -8.39%.

Consider `Cc1cc(C)n(Cc2nc3ccccc3n2C)n1`, for which the inhibition is 36.3%.

For `COC(=O)c1ccccc1NC(=O)C1CCCCC1C(=O)O` (centres undefined), the inhibition was 11.6%.

Consider `COc1ccc(OC)c(NC(=O)CCN2CCN(c3ccccc3F)CC2)c1`, for which the inhibition was 0.616%.

As to `COc1ccc(-c2cn3c(C)c(C(=O)Nc4cc(NC(C)=O)ccc4OC)sc3n2)cc1`, the inhibition is 26.4%.

As for `COc1ccc(-n2nnc3c(=O)n(C/C=C/c4ccccc4)cnc32)cc1`, the inhibition was 7.09%.

On to `Cc1ccc(S(=O)(=O)N2CCCC2C(=O)n2nc(C)cc2C)cc1` (centres undefined), for which the inhibition was 19.1%.

For `CCOC(=O)c1cnc(-n2nc(C)cc2C)nc1Nc1ccc(N(C)C)cc1`, the inhibition was 4.11%.

Regarding `Cc1ccc(S(=O)(=O)N2CCOCC2)cc1C(=O)Nc1ccccn1`, the inhibition is 12%.

As for `COC(=O)c1ccc(CNC(=O)COc2ccccc2Br)o1`, the inhibition is 1.32%.

With `Cc1cc2oc(=O)cc(CN3CCCCC3)c2cc1C(C)C`, the inhibition is 40.9%.

For the compound `Cc1ccc(N2CC(C(=O)Nc3nnc(C)s3)CC2=O)cc1` (centres undefined), the inhibition is 14.5%.

Consider `Cc1ccc(-c2[nH]nc3c2C(c2ccc(OC(=O)N4CCOCC4)cc2)C(C#N)=C(N)O3)cc1` (centres undefined), for which the inhibition is 9.32%.

Take `COc1cccc(NC(=O)COc2ccccc2C(N)=O)c1`: the inhibition was -182%.

`CCSc1nc(O)c(CC)c(=O)n1C(C)CC` (centres undefined): the inhibition is 4.86%.

Regarding `O=C(NCC(=O)N(CCc1ccccc1)C(C(=O)NC1CCCC1)c1cccnc1)c1ccco1` (centres undefined), the inhibition was 6.57%.

Take `CCCn1cnc2c(c1=O)c1nc3ccccc3nc1n2Cc1ccccc1OC`: the inhibition is 101% (active).

On to `CCn1nnc(NC(=O)c2cc3ccccc3o2)n1`, for which the inhibition was -120%.

In the case of `c1ccc(-c2cn3cccnc3n2)cc1`, the inhibition was -40.2%.

As to `COc1ccccc1-n1cnc(N)c1C(C)=O`, the inhibition was 5.79%.

Regarding `CCOC(=O)C1CCCN(C(=O)c2ccc3c(=O)n(CCOC)c(=S)[nH]c3c2)C1` (centres undefined), the inhibition was -7.26%.

With `COc1ccc(C2C(C#N)=C(C)NC3=C2C(=O)CC(C)(C)C3)c(OC)c1` (centres undefined), the inhibition is 18.9%.

On to `O=C(CN1C(=O)NC(Cc2ccccc2)C1=O)Nc1ccccc1` (centres undefined), for which the inhibition was -20.9%.

Take `COC(=O)c1ccccc1NC(=O)Cn1c(-c2nonc2N)nc2ccccc21`: the inhibition was 30%.

In the case of `CCCc1cc(=O)n2[nH]c(-c3ccc(Br)cc3)cc2n1`, the inhibition is -15.4%.

On to `COc1ccc(OC)c(N2Cc3cc(C)c(C)cc3C2)c1`, for which the inhibition is -7.05%.

Consider `CC1CCCC(NC(=O)CSc2ncccc2C(=O)O)C1C` (centres undefined), for which the inhibition was 24.3%.

In the case of `O=c1cc(-c2ccccc2)[nH]c2nc3ccccc3n12`, the inhibition is 27%.

For `CCN1CCN(S(=O)(=O)c2ccc(S(=O)(=O)N(CC)Cc3ccccc3)cc2)CC1`, the inhibition was 16.6%.

In the case of `CCOC(=O)C1CCCN(C(=O)c2cc3c(C)nc4ccccc4c3o2)C1` (centres undefined), the inhibition is 5.32%.

Turning to `CCCC(=O)Nc1ccc(NC(=O)c2cccs2)cn1`, the inhibition is -57.7%.
